The record followed here is PubChem BioAssay (NCATS).

Inconclusive results are not listed. Activity calls are given as the source filed them. The call rests on the fitted dose curve; in most records, active means well fitted curve in the direction sought with a large enough effect; inconclusive means small, poorly fitted or top-dose-only effect, or another doubt; inactive means no such curve, though single readings can be large; an effect the other way counts as inactive or inconclusive.

The nature of experiment [1]: qHTS of pediatric cancer cell lines to identify multiple opportunities for drug repurposing: Primary screen for SJ-GBM2 cells (AID 1347091). Further: potency means the concentration at half of the fitted maximal effect. The method in brief: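 Eight- or eleven-point concentration series, 48 h treatment at 37 degrees C in growth media; readout CellTiter-Glo luminescence. Potency and efficacy were taken from the concentration-response curves.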
(In general: qHTS replaces the single test concentration by a dilution series.)

Experiment [2] is described as follows: qHTS of pediatric cancer cell lines to identify multiple opportunities for drug repurposing: Primary screen for A673 cells (AID 1347092). Further: nearly all actives have a fitted effect of over 45% in size. Further: potency means the concentration at half of the fitted maximal effect. The essentials: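 Cell viability of A673 measured by CellTiter-Glo ATP luminescence after 48 hours compound exposure. Dilution series spanned 0.78 nM to 46 µM (MIPE, 11-point) or 0.59 nM to 46 µM (NPC, 8-point); bortezomib 2.3 uM positive control.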

Experiment [3] in a line: qHTS of pediatric cancer cell lines to identify multiple opportunities for drug repurposing: Primary screen for SK-N-SH cells (AID 1347098). Further: nearly all actives have a fitted effect of over 65% in size. Further: potency means the concentration at half of the fitted maximal effect. The essentials:
(§1)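 Cells (500-1,000/well) rested 5 h, then received compounds for 48 h; metabolically active cells were measured by CellTiter-Glo luminescence. Final concentrations spanned up to 46 µM (MIPE, 11-point) or 0.59 nM-46 µM (NPC, 8-point) in primary screens, 11-point in follow-ups.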

The nature of experiment [4]: qHTS of pediatric cancer cell lines to identify multiple opportunities for drug repurposing: Primary screen for NB1643 cells (AID 1347099). Further: nearly all actives have a fitted effect of over 50% in size. Further: potency means the concentration at half of the fitted maximal effect. The method in brief:
(§2)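 Luminescence from CellTiter-Glo served as readout of metabolically active cells after 48 h compound exposure. Titrations: MIPE 11-point, from 0.78 nM; NPC 8-point, from 0.59 nM (final). Concentration-response curves came straight from the primary screen.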

A short description of experiment [5]: qHTS of pediatric cancer cell lines to identify multiple opportunities for drug repurposing: Primary screen for LAN-5 cells (AID 1347100). Further: potency means the concentration at half of the fitted maximal effect. The method in brief:
(§3)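 Cells (500-1,000/well) in growth media were settled 5 h at 37 degrees C, then given compounds for 48 h. Viability was read as CellTiter-Glo luminescence. Primary runs used MIPE at 11 points (0.78 nM-46 µM) and NPC at 8 points (0.59 nM-46 µM); follow-ups used 11 points.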

Experiment [6] can be described thus: qHTS of pediatric cancer cell lines to identify multiple opportunities for drug repurposing: Primary screen for OHS-50 cells (AID 1347103). Further: nearly all actives have a fitted effect of over 40% in size. Further: potency means the concentration at half of the fitted maximal effect. The method in brief: as §1
A short description of experiment [7]: qHTS of pediatric cancer cell lines to identify multiple opportunities for drug repurposing: Primary screen for control Hh wild type fibroblast cells (AID 1347106).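 Further: series mostly up to about 46 µM; a drop in luminescence marks cytotoxicity and a rise apparent proliferation; nearly all actives have a fitted effect of over 55% in size.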 The method in brief:
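Viability after 48 h compound treatment at 37C, 500-1,000 cells/well, read as ATP luminescence with CellTiter-Glo. Primary screens used 11-point (MIPE, 0.78 nM-46 µM) or 8-point (NPC, 0.59 nM-46 µM) final concentrations; follow-up screens used 11-point dilutions.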

Experiment [8] in a line: qHTS of pediatric cancer cell lines to identify multiple opportunities for drug repurposing: Primary screen for U-2 OS cells (AID 1347096). Further: nearly all actives have a fitted effect of over 50% in size. The essentials:
as §3

Experiment [9] is described as follows: qHTS of pediatric cancer cell lines to identify multiple opportunities for drug repurposing: Primary screen for Rh18 cells (AID 1347102). Further: nearly all actives have a fitted effect of over 65% in size. Further: potency means the concentration at half of the fitted maximal effect. The method in brief: as §3
Experiment [10] can be described thus: qHTS of pediatric cancer cell lines to identify multiple opportunities for drug repurposing: Primary screen for RD cells (AID 1347104). Further: nearly all actives have a fitted effect of over 55% in size. Further: potency means the concentration at half of the fitted maximal effect. The method in brief: as §2
A short description of experiment [11]: qHTS of pediatric cancer cell lines to identify multiple opportunities for drug repurposing: Primary screen for MG 63 (6-TG R) cells (AID 1347105). Further: nearly all actives have a fitted effect of over 50% in size. Further: potency means the concentration at half of the fitted maximal effect. The essentials: as §2
The nature of experiment [12]: qHTS of pediatric cancer cell lines to identify multiple opportunities for drug repurposing: Primary screen for SK-N-MC cells (AID 1347093). Further: potency means the concentration at half of the fitted maximal effect. The essentials: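 Metabolically active cells were quantified by ATP-dependent luminescence (CellTiter-Glo, 15 min at room temperature) following 48 h treatment. Cells had been plated at 500-1,000 per well and settled for 5 h beforehand.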

The nature of experiment [13]: qHTS of pediatric cancer cell lines to identify multiple opportunities for drug repurposing: Primary screen for Saos-2 cells (AID 1347097). Further: nearly all actives have a fitted effect of over 40% in size. Further: potency means the concentration at half of the fitted maximal effect. The method in brief: as §2
Experiment [14] in a line: qHTS of pediatric cancer cell lines to identify multiple opportunities for drug repurposing: Primary screen for Rh30 cells (AID 1347107). Further: series mostly up to about 46 µM; nearly all actives have a fitted effect of over 75% in size. The essentials: as §3
Experiment [15] is described as follows: qHTS of pediatric cancer cell lines to identify multiple opportunities for drug repurposing: Primary screen for BT-37 cells (AID 1347094). Further: potency means the concentration at half of the fitted maximal effect. The method in brief:
as §2

The nature of experiment [16]: qHTS of pediatric cancer cell lines to identify multiple opportunities for drug repurposing: Primary screen for BT-12 cells (AID 1347101). Further: nearly all actives have a fitted effect of over 25% in size. Further: potency means the concentration at half of the fitted maximal effect. The essentials:
as §1

Experiment [17] can be described thus: qHTS of pediatric cancer cell lines to identify multiple opportunities for drug repurposing: Primary screen for NB-EBc1 cells (AID 1347095). Further: potency means the concentration at half of the fitted maximal effect. The method in brief:
as §2

Experiment [18] in a line: qHTS of pediatric cancer cell lines to identify multiple opportunities for drug repurposing: Primary screen for Rh41 cells (AID 1347108). Further: nearly all actives have a fitted effect of over 70% in size. Further: potency means the concentration at half of the fitted maximal effect. The essentials:
as §2

The nature of experiment [19]: qHTS of pediatric cancer cell lines to identify multiple opportunities for drug repurposing: Confirmatory screen for NB1643 cells (AID 1347109). Further: potency means the concentration at half of the fitted maximal effect; nearly all actives have a fitted effect of over 45% in size. The essentials:
as §3

Take `Cn1cnc(-c2cc3nccc(Oc4ccc(NC(=S)NC(=O)Cc5ccccc5)cc4F)c3s2)c1`: the Potency in experiment [1] was 0.0469 µM (active); in experiment [2], 29.6 µM (active); in experiment [3], 21.5 µM (active); in experiment [4] it was 16.6 µM (active); in experiment [5], 16.6 µM (active); in experiment [6] it was 34.3 µM (active). In addition, the Potency result in experiment [7] was “inactive”.
For the compound `C=C1c2cccc(O)c2C(O)=C2C(=O)[C@@]3(O)C(O)=C(C(N)=O)C(=O)[C@@H](N(C)C)[C@@H]3[C@@H](O)[C@H]12`, the Potency entry in experiment [1], in [8], in [9], in [6], in experiment [10] and in experiment [11] was “inactive” in each case. Further, in [7], the Potency result is “inactive”. The Potency was 23.5 µM (active) in [2], 23.5 µM (active) in experiment [4] and 13.2 µM (active) in [5].
Consider `CC=C(C(=CC)c1ccc(O)cc1)c1ccc(O)cc1`, for which the Potency was 20.9 µM (active) in experiment [1]; 23.5 µM (active) in [2]; 11.8 µM (active) in [12]; 18.7 µM (active) in [13]; 27.3 µM (active) in [6]; 18.7 µM (active) in experiment [11]. The Potency entry in [8], in experiment [9] and in experiment [14] was “inactive” throughout.
On to `COc1cc2nc(-c3cc(F)ccc3O)nc(N[C@@H]3CNC[C@@H]3C(C)(C)O)c2cc1OC`, for which the Potency is 23.5 µM (active) in [1]; 7.43 µM (active) in [2]; 27.3 µM (active) in experiment [15]; 9.35 µM (active) in experiment [13]; 30.4 µM (active) in experiment [3]; 16.6 µM (active) in experiment [4]. Further, the Potency in [16] is 27.3 µM (active); in experiment [9], 18.7 µM (active); in experiment [6], 10.9 µM (active); in [10], 33.2 µM (active). Moreover, the Potency entry in experiment [7] is “inactive”.
As for `O=C(c1ccc(C(=O)N2CCC(N3CCCC3)CC2)c(Nc2ccccc2)c1)N1CCC(N2CCCC2)CC1`, the Potency entry in experiment [1], in experiment [2], in experiment [15], in [8], in experiment [3] and in experiment [4] was “inactive” throughout. Besides, the Potency result in [5], in experiment [16], in [9], in experiment [6], in experiment [10] and in [11] was “inactive” throughout. Moreover, in experiment [7], the Potency entry was “inactive”.
`Cc1ccc(C2=Nc3ccc(Cl)cc3OC2)cc1`: the Potency in [1] was 23.5 µM (active); in [2], 18.7 µM (active); in [3] it was 2.15 µM (active). Further, the Potency result in [8], in experiment [9], in experiment [6], in [11] and in [7] was “inactive” in each case.
Consider `OC1CCC(Nc2ncc3nc(Nc4c(F)cc(F)cc4F)n([C@@H]4CCOC4)c3n2)CC1` (stereo partly specified), for which the Potency in experiment [1] is 9.35 µM (active); in [2] it was 9.35 µM (active); in experiment [17] it was 5.26 µM (active). Further, the Potency result in experiment [16], in [9], in [11], in experiment [7] and in experiment [18] was “inactive” each time.
Consider `CC(C)(OCc1nn(Cc2ccccc2)c2ccccc12)C(=O)O`, for which the Potency result in [1], in experiment [15], in experiment [8], in [13], in experiment [4] and in experiment [5] was “inactive” in each case. The Potency result in [16], in experiment [9], in experiment [6], in experiment [10], in [11] and in experiment [7] was “inactive” in each case. The Potency result in experiment [14] and in [18] was “inactive” each time. The Potency in experiment [12] was 26.4 µM (active).
With `CCCCCCCCCCCCCCCC(=O)O[C@H]1[C@@H](O)[C@@H](O)[C@@H]([C@H](NC(=O)[C@@H]2C[C@@H](CCC)CN2C)[C@H](C)Cl)O[C@@H]1SC`, the Potency entry in [1], in experiment [15], in experiment [17], in experiment [8], in experiment [5] and in experiment [16] was “inactive” in each case. For the same compound, the Potency result in [9], in experiment [6], in [11], in experiment [7] and in experiment [14] was “inactive” throughout. In addition, the Potency in [12] was 18.7 µM (active).
With `CCCCCOC(=O)Nc1nc(=O)n([C@@H]2O[C@H](C)[C@@H](O)C2O)cc1F` (stereo partly specified), the Potency result in experiment [1], in [2], in [15], in experiment [17], in experiment [8] and in experiment [3] was “inactive” in each case. For the same compound, the Potency entry in [16], in [9], in experiment [6], in experiment [10], in experiment [7] and in experiment [14] was “inactive” in each case.
As to `CC1=C[C@@H]2[C@@H]([C@@H](O)C[C@@]3(C)[C@H]2C[C@@H](C)[C@]3(O)C(=O)CO)[C@@]2(C)Cc3cnn(-c4ccccc4)c3C=C12`, the Potency in [1] is 20.9 µM (active); in experiment [2], 18.7 µM (active); in [17] it was 23.5 µM (active); in experiment [13], 29.6 µM (active); in [5], 23.5 µM (active); in experiment [10], 29.6 µM (active). Also, the Potency entry in experiment [8] and in [9] was “inactive” in each case.
As to `NS(=O)(=O)c1ccc(Nc2nc(OCC3CCCCC3)c3[nH]cnc3n2)cc1`, the Potency in experiment [1] was 26.4 µM (active); in experiment [2], 23.5 µM (active); in experiment [13], 16.6 µM (active); in [5] it was 16.6 µM (active). Further, the Potency result in [16], in experiment [9], in [11], in experiment [7] and in experiment [18] was “inactive” throughout.
Consider `CC(=O)OCC(=O)[C@@]12OC(C)(C)O[C@H]1C[C@H]1[C@@H]3C[C@H](F)C4=CC(=O)C=C[C@]4(C)[C@@]3(F)[C@@H](O)C[C@@]12C`, for which the Potency result in experiment [1], in experiment [2], in experiment [15], in [17], in [8] and in experiment [3] was “inactive” in each case. In addition, the Potency result in experiment [5], in [16], in experiment [9], in experiment [10], in experiment [11] and in [7] was “inactive” in each case. In addition, the Potency result in experiment [14] is “inactive”.
On to `C[C@@H](N)c1ccc(C(=O)Nc2ccnc3[nH]ccc23)cc1`, for which the Potency in [1] is 11.8 µM (active); in [2], 9.35 µM (active); in experiment [12] it was 26.4 µM (active); in experiment [13] it was 14.8 µM (active); in experiment [3], 21.5 µM (active); in [5], 16.6 µM (active). The Potency result in [11], in experiment [7] and in experiment [14] was “inactive” each time.
For `CC1(C)CC(=O)c2c(C(F)(F)F)nn(-c3ccc(C(N)=O)c(NC4CCC(O)CC4)c3)c2C1` (stereo unspecified), the Potency in experiment [1] is 0.264 µM (active); in [2], 0.118 µM (active); in experiment [12], 0.0743 µM (active); in [17] it was 0.148 µM (active); in [3], 0.304 µM (active); in experiment [5], 0.148 µM (active). The Potency is 0.264 µM (active) in experiment [9]; 0.306 µM (active) in [6]; 0.0743 µM (active) in [10]; 0.296 µM (active) in experiment [18]; 0.165 µM (active) in experiment [19]. Further, the Potency entry in experiment [8] was “inactive”.
